The source made the active and inactive calls.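 How the source made its calls, unless noted: active means inhibition at or above 50% at 10 µM; inactive means inhibition below 50%.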
assay: blockers of RIG-like receptor reporter activation – cell-based, Sendai virus stimulus, luciferase, 10K MLSCN set, TLR/RLR signaling modifier project, primary screen (AID 602276); conditions: HEK293 RL24 IRF3 luciferase reporter, at 10 µM, stronger effect = higher value;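 further: firefly luciferase from ISG56 promoter only with Renilla not read in this screen; 0% = Sendai virus plus DMSO and 100% = medium plus DMSO without virus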

inhibition, inactive:
O=C(O)c1cc(O)c2c(c1)C(=O)c1cccc(O)c1C2=O 18%
CCCCC(=O)Nc1c(O)c2ccccc2[nH]c1=O 2.04%
Cc1cc(C)n(CC(=O)n2c3c(c4ccccc42)CCCC3)n1 -7.05%
CCC(NC(C)C)C(O)c1ccc(O)c(O)c1 (stereo not drawn) 13.9%
COc1ccc(C2CNC(=O)C2)cc1OC1CCCC1 (stereo not drawn) 15.5%
Cn1cnc2c1c(=O)[nH]c(=O)n2C 13.1%
N=c1nc(N2CCCCC2)cc(N)n1O 9.96%
CCCCCC(=O)N1CC2(C)CN(C(=O)CCCCC)CC(C)(C1)C2=O 6.58%
O=C(O)Cc1ccc(-c2ccccc2)cc1 8.68%
CCSc1nc(N)c(C#N)c(-c2ccccc2Cl)c1C#N -0.977%
O=C(OCC#CCSc1nnc(-c2ccccc2)o1)c1cccs1 -0.522%
Nc1nc(F)nc2c1ncn2[C@@H]1O[C@H](CO)[C@@H](O)[C@@H]1O 2.74%
Cc1nc2sccn2c(=O)c1CCN1CCC(=C(c2ccc(F)cc2)c2ccc(F)cc2)CC1 12%
OCCNC1=NCCN1 17.3%
CCC[C@@H]1C[C@@H](C(=O)N[C@H]([C@@H](C)O)[C@H]2O[C@H](SC)[C@H](O)[C@@H](O)C2O)N(C)C1 (stereo partly drawn) 19.5%
CCOC(=O)C1=C[C@]2(CC)CCCN3CCc4c(n1c1ccccc41)[C@@H]32 5.01%
NS(=O)(=O)c1cc2c(cc1Cl)NC(CSCc1ccccc1)=NS2(=O)=O 10.8%
Nc1ccc(S(=O)(=O)Nc2ccccn2)cc1 12.4%
CC(=O)Oc1cccc2c1C(=O)c1c(OC(C)=O)cc(C(=O)O)cc1C2=O 4.71%
OCC(O)CN1CCN(c2ccccc2)CC1 (stereo not drawn) 17.9%
O=C(NC1(C(F)(F)F)C(=O)Nc2c1c(=O)[nH]c(=O)n2Cc1ccco1)C1CCCCC1 (stereo not drawn) 12.9%
CCN(CC)CC#CCOC(=O)C(O)(c1ccccc1)C1CCCCC1 (stereo not drawn) 9.64%
CN1[C@@H](CC(=O)c2ccccc2)CCC[C@H]1C[C@H](O)c1ccccc1 8%
O=C(O)c1ccccc1Nc1cccc(C(F)(F)F)c1 5.42%
O=[N+]([O-])c1cccc2cn[nH]c12 15.9%
COc1cccc(-c2nnc3sc(C4CCCCC4)nn23)c1 28.7%
CNCCCC1c2ccccc2C=Cc2ccccc21 18.5%
CC(C)(C)NCC(O)COc1cccc2c1C[C@H](O)[C@H](O)C2 (stereo partly drawn) 9.2%
CCOC(=O)CSC1=C(C#N)C(=O)NC(c2ccc(OC)c(OC)c2)S1 (stereo not drawn) 12%
COc1ccc2nc(S(=O)Cc3ncc(C)c(OC)c3C)[nH]c2c1 (stereo not drawn) -9.53%
Cc1cc(C)c(C#N)c(SCc2[nH]nc3c2C(c2ccccc2)C(C#N)=C(N)O3)n1 (stereo not drawn) 12.1%
O/N=C/c1ccc(OCC(O)COc2ccc(/C=N/O)cc2)cc1 -3.4%
CC(C)(C)OC(=O)N1CC=C2C(C#N)=C(N)C(C#N)(C#N)[C@H](c3cccnc3)[C@H]2C1 11.2%
Oc1c(I)cc(I)c2cccnc12 12.4%
CCCCOc1ccc(C(=O)CCN2CCCCC2)cc1 4.68%
CN(C)c1nc(OCCOC(=O)Nc2ccc(Cl)cc2Cl)nc(N(C)C)n1 11.3%
CCOC(=O)c1c(C)n(C)c2ccc(OC)c(NC(=O)CCN3CCSCC3)c12 24.4%
CC(C)(C)n1cnc2cc(NS(=O)(=O)c3ccc(Br)cc3)ccc21 15.5%
Cn1c([N+](=O)[O-])cnc1COC(N)=O 16.7%

assay: TLR3 IRF3 reporter activation blockers – cell-based, poly I:C stimulus, luciferase, 10K MLSCN set, primary screen (AID 602277;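 active means inhibition of the reporter signal at or above 50%; inactive means inhibition below 50%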); conditions: HEK293-TLR3 RL24 IRF3 luciferase reporter, at 10 µM, stronger effect = higher value

inhibition, inactive:
O=C(O)c1cc(O)c2c(c1)C(=O)c1cccc(O)c1C2=O 42.8%
CCCCC(=O)Nc1c(O)c2ccccc2[nH]c1=O 1.03%
Cc1cc(C)n(CC(=O)n2c3c(c4ccccc42)CCCC3)n1 1.75%
CCC(NC(C)C)C(O)c1ccc(O)c(O)c1 (stereo not drawn) 39.3%
COc1ccc(C2CNC(=O)C2)cc1OC1CCCC1 (stereo not drawn) 0.301%
Cn1cnc2c1c(=O)[nH]c(=O)n2C 16.1%
N=c1nc(N2CCCCC2)cc(N)n1O 34.6%
CCCCCC(=O)N1CC2(C)CN(C(=O)CCCCC)CC(C)(C1)C2=O 21.5%
O=C(O)Cc1ccc(-c2ccccc2)cc1 34.8%
CCSc1nc(N)c(C#N)c(-c2ccccc2Cl)c1C#N 7.05%
O=C(OCC#CCSc1nnc(-c2ccccc2)o1)c1cccs1 1.31%
Nc1nc(F)nc2c1ncn2[C@@H]1O[C@H](CO)[C@@H](O)[C@@H]1O 23.7%
Cc1nc2sccn2c(=O)c1CCN1CCC(=C(c2ccc(F)cc2)c2ccc(F)cc2)CC1 -6.25%
OCCNC1=NCCN1 20.3%
CCC[C@@H]1C[C@@H](C(=O)N[C@H]([C@@H](C)O)[C@H]2O[C@H](SC)[C@H](O)[C@@H](O)C2O)N(C)C1 (stereo partly drawn) 27.3%
CCOC(=O)C1=C[C@]2(CC)CCCN3CCc4c(n1c1ccccc41)[C@@H]32 18.6%
NS(=O)(=O)c1cc2c(cc1Cl)NC(CSCc1ccccc1)=NS2(=O)=O 33.9%
Nc1ccc(S(=O)(=O)Nc2ccccn2)cc1 42.5%
CC(=O)Oc1cccc2c1C(=O)c1c(OC(C)=O)cc(C(=O)O)cc1C2=O 26.5%
OCC(O)CN1CCN(c2ccccc2)CC1 (stereo not drawn) 40.8%
O=C(NC1(C(F)(F)F)C(=O)Nc2c1c(=O)[nH]c(=O)n2Cc1ccco1)C1CCCCC1 (stereo not drawn) 19.7%
CCN(CC)CC#CCOC(=O)C(O)(c1ccccc1)C1CCCCC1 (stereo not drawn) 30.4%
CN1[C@@H](CC(=O)c2ccccc2)CCC[C@H]1C[C@H](O)c1ccccc1 31.3%
O=C(O)c1ccccc1Nc1cccc(C(F)(F)F)c1 28.4%
COc1cccc(-c2nnc3sc(C4CCCCC4)nn23)c1 10.1%
CNCCCC1c2ccccc2C=Cc2ccccc21 41.3%
CC(C)(C)NCC(O)COc1cccc2c1C[C@H](O)[C@H](O)C2 (stereo partly drawn) 32.8%
CCOC(=O)CSC1=C(C#N)C(=O)NC(c2ccc(OC)c(OC)c2)S1 (stereo not drawn) 11.8%
COc1ccc2nc(S(=O)Cc3ncc(C)c(OC)c3C)[nH]c2c1 (stereo not drawn) -10.5%
Cc1cc(C)c(C#N)c(SCc2[nH]nc3c2C(c2ccccc2)C(C#N)=C(N)O3)n1 (stereo not drawn) 20.3%
O/N=C/c1ccc(OCC(O)COc2ccc(/C=N/O)cc2)cc1 -9.91%
CC(C)(C)OC(=O)N1CC=C2C(C#N)=C(N)C(C#N)(C#N)[C@H](c3cccnc3)[C@H]2C1 10.3%
Oc1c(I)cc(I)c2cccnc12 30.5%
CCCCOc1ccc(C(=O)CCN2CCCCC2)cc1 21.9%
CN(C)c1nc(OCCOC(=O)Nc2ccc(Cl)cc2Cl)nc(N(C)C)n1 0.088%
CCOC(=O)c1c(C)n(C)c2ccc(OC)c(NC(=O)CCN3CCSCC3)c12 28.3%
CC(C)(C)n1cnc2cc(NS(=O)(=O)c3ccc(Br)cc3)ccc21 13.8%
Cn1c([N+](=O)[O-])cnc1COC(N)=O 40.5%

inhibition, active:
O=[N+]([O-])c1cccc2cn[nH]c12 50.4%
